# Artemis inh = blocks endonuclease activity of human Artemis; Q96SD1; inhibition, % at 10 µM; actives 0.78% (n = 30,000); recombinant Artemis, quenched FAM hairpin cleavage fluorescence; AID 686954;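 active = at 10 µM dose, at least 30% inhibition, measured as corrected fluorescence normalized to stimulator and neutral control wells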
# Starred values were filed as active, the others as inactive. Only a selection was taken, and hits are over-represented in it overall.
SMILES,Artemis inh
O=C(Nc1nc(-c2cccs2)c(-c2ccccc2)s1)c1ccco1,11
COC(=O)C(C)Sc1nc2c(c(=O)[nH]c(=O)n2C)n1CCC(C)C (stereo not given),0
Cc1cccc(C(=O)N2CCN(c3ccc([N+](=O)[O-])c(NCc4ccco4)c3)CC2)c1,28
Cc1cc(C)c(C)c(S(=O)(=O)NCC(=O)Nc2sc3c(c2C(N)=O)CCCC3)c1C,11
O=C(CCc1nc2ccccc2[nH]1)Nc1ccc2c(c1)OCO2,10
Cc1nn(Cc2c(Cl)cccc2Cl)c(C)c1NC(=O)c1cnn2c(C(F)F)cc(-c3ccccc3)nc12,25
COC(=O)c1ccc(NC(=O)c2ccccc2N(C)S(=O)(=O)c2ccccc2)cc1,-2
COc1ccc(C)cc1-n1c(N)c(C#N)c(C#N)c1-c1ccc(OC)c(OC)c1OC,-4
O=C(NNC(=O)c1cc(-c2ccc(Cl)cc2Cl)nc2ccccc12)Nc1ccccc1,6
CCC(C)n1c(NC(=O)c2ccccc2)c(C#N)c2nc3ccccc3nc21 (stereo not given),39*
CS(=O)(=O)N1CCN(C(=O)c2cc(-c3ccncc3)nc3ccc(Cl)cc23)CC1,-3
CCOC(=O)c1c(O)c2ccccc2n(-c2ccccc2)c1=O,5
COc1ccc(/C=N/NC(=O)CSc2nnc(CCCc3ccc(OC)c(C)c3)o2)cc1,13
COc1ccccc1NC(=O)Cn1cnc2c(cnn2-c2ccc(C)c(C)c2)c1=O,3
Cc1cccc(N2C(N)=NC(N)=NC23CCCCC3)c1,-8
CNC(=O)c1ccccc1S(=O)(=O)c1ccccc1C#N,-1
CCn1c(=O)c(C(=O)Nc2nc3ccccc3[nH]2)c(O)c2ccccc21,50*
Cc1ccc(-c2cc(C(F)F)n3ncc(C(=O)Nc4c(C)nn(Cc5c(Cl)cccc5Cl)c4C)c3n2)cc1,32*
COc1ccc(C(=O)Nc2ccc(OCC(F)(F)C(F)F)c(C(F)(F)F)c2)cc1OC,10
COc1ccc(C2OC34CCCCC3C(C#N)(C#N)C2(C#N)C(=N)O4)cc1 (stereo not given),1
Cc1csc(NC(=O)CSCC(=O)Nc2ccccc2)n1,2
Cn1c(NCc2ccco2)nc2c1c(=O)n(Cc1ccc(Cl)c(Cl)c1)c(=O)n2C,9
O=c1cc(-c2ccccc2)nc2nc(-c3ccco3)[nH]n12,36*
N#Cc1nn(-c2ccccc2)nc1N1CCCCC1,-3
Cc1ccccc1Nc1nc(N)nc(CSc2nc3ccccc3c(=O)n2C)n1,12
SMILES,Artemis inh
CC1=C(C(=O)Nc2cccc(C)n2)C(c2ccc3c(c2)OCO3)C2=C(CC(c3ccco3)CC2=O)N1 (stereo not given),1
O=C(COc1ccccc1C(=O)N/N=C\c1ccc(O)c(O)c1)N/N=C/c1ccc(O)c(O)c1,66*
CCCOC(=O)/C(=C\c1ccc([N+](=O)[O-])o1)NC(=O)c1ccccc1,5
CC1N/C(=C\C(=O)c2ccccc2)N(O)C1(C)C (stereo not given),-7
c1ccc(-c2nc(N3CCCCCC3)c3ccccc3n2)nc1,78*
CC1CC(C)CN(Cc2nc(N)nc(Nc3ccccc3)n2)C1 (stereo not given),-3
CC1Cc2ccccc2N1C(=O)CSc1nc2c(c(=O)n(C)c(=O)n2C)n1Cc1ccc(F)cc1 (stereo not given),12
COc1ccccc1-c1nnc(NC(=O)c2ccc(S(=O)(=O)N(C)C)cc2)o1,7
Cc1cc(Cl)cc(Br)c1OCCNCC(C)O (stereo not given),31*
CC(C)OC(=O)[C@H]1[C@H](c2ccc(Cl)cc2)[C@@](C#N)(C(N)=O)[C@@H]2C=CC(C(N)=O)=CN21,6
Cc1cc(C)nc(NC(=O)NS(=O)(=O)N2CCCCCC2)n1,-5
O=C(Cn1cnc([N+](=O)[O-])c1)Nc1cc(Oc2ccc(Cl)cc2Cl)cc([N+](=O)[O-])c1,19
CC1C/C(=N/O)C(C)CN1 (stereo not given),-5
COc1cccc(-c2csc(N3CCN(C(=O)NC45CC6CC(CC(C6)C4)C5)CC3)n2)c1,7
O=C(Cc1cn2ccsc2n1)Nc1nc2c(s1)CN(Cc1ccccc1)CC2,57*
COC(=O)c1ccccc1S(=O)(=O)N1Cc2cc([N+](=O)[O-])ccc2Oc2ccccc21,6
CC[C@@H](C(=O)n1nc(C)cc1C)[C@H](NS(=O)(=O)c1ccc(C)cc1)c1ccccc1,0
COc1cc(OC)c(C(=O)Nc2ncn[nH]2)cc1OC,-4
O=C(Nc1ccc(Cl)cc1)c1ccc2c(c1)OCO2,-5
COC(=O)c1cc(-c2c[nH]c3ccccc23)n[nH]1,-4
COc1ccc(C(=O)/C=C(\C)NCc2ccc3c(c2)OCO3)cc1,-4
CCOC(=O)N1CCN(c2cc(NCCC(=O)O)c3c4c(onc24)-c2ccccc2C3=O)CC1,33*
CCN1CCc2nc(NC(=O)C(c3ccccc3)c3ccccc3)sc2C1,49*
O=S(=O)(c1ccc2c(c1)OCCO2)N(Cc1ccc(F)cc1)Cc1nnc(-c2cccs2)o1,7
CCCC(C)NC(=O)c1cc(Cl)ccc1OC (stereo not given),-1
SMILES,Artemis inh
CC(C)(NC(=O)N1CCCC1)c1cccc(C(C)(C)NC(=O)N2CCCC2)c1,-9
COc1cccc(C2(O)CCN(C(=O)Cc3cccnc3)CC2)c1,-8
CNC(=S)NNC(=O)COc1cccc(C)c1C,9
CC(C)NC(=O)c1sc2nc3c(c(-c4cccs4)c2c1N)CN(C)CC3,9
Cc1cc(-c2csc(N)n2)c(C)n1C,32*
FC(F)(F)C(Oc1nc(Nc2ccc(Cl)cc2)nc(N2CCOCC2)n1)C(F)(F)F,3

# From PubChem BioAssay
